# From PubChem BioAssay
# IL-1B inflam inh: inflammasome signaling inhibition, IL-1 beta readout | THP-1 LPS/ATP IL-1B secretion, AlphaLISA, 16 h; hits give low values | activity change, % at 57.5 µM | 360,000 tested, 4.7% active; in the data active = activity change below about -50%; inconclusive = mostly about -30% to -49%
#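 Secreted IL-1B measured by AlphaLISA bead assay after 16 h compound exposure of THP-1 cells; compounds (final up to 57.5 uM) added 1 h before LPS (250 ng/mL) and ATP (1.25 mM) stimulation; lower signal means less secretion.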
# Gal4-VP16 FLuc: counter-screen for ROR gamma inhibitors: Gal4-VP16 reporter | Drosophila S2 Gal4-VP16 UAS-luciferase, luminescence, 20 h | 310,000 tested, 3.5% active | Potency, µM (titrated, usually from 53.6 µM), most hits filed as inhibitors;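 also: Gal4-VP16 expression switched on by copper sulfate through the metallothionein promoter; nearly all actives have a fitted effect of over 50% in size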
# RORg inh: inhibitors of mouse ROR gamma transcriptional activity; P51450; 310,000 tested, 5.4% active; Drosophila S2 Gal4-RORgamma UAS-luciferase reporter, 20 h; Potency, µM (titrated, usually from 53.6 µM), usual class: inhibitors; AID 2551; also: nearly all actives have a fitted effect of over 60% in size
# Target sequence (P51450 whole entry, looked up, the tested form may be a part): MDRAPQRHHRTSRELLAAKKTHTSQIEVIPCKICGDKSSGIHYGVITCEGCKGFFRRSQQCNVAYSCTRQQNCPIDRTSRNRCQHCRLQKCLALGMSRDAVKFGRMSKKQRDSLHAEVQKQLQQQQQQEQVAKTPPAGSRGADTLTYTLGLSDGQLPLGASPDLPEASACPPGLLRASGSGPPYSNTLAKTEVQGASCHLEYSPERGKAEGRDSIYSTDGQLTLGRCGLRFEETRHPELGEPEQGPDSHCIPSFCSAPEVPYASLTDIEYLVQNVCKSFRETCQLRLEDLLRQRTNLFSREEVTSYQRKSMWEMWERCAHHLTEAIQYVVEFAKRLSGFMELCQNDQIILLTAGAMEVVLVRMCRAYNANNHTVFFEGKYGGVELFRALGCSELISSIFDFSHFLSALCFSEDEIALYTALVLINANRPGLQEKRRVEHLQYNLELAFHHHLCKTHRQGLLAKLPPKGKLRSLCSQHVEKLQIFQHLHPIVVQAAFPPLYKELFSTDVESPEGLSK
#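 Drosophila S2 cells stably expressing Gal4-DBD/mouse RORγ fusion under metallothionein promoter plus UAS-luciferase; compound 1 h, then 700 uM CuSO4 induction for 20 h at ambient temperature; inhibition read as reduced luminescence.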
# DT40 TDP1 no CPT: qHTS for Inhibitors of human tyrosyl-DNA phosphodiesterase 1 (TDP1): qHTS in cells in absence of CPT. 420,000 tested, 15% active. Potency, µM (top dose mostly 46.2 µM), actives largely listed as inhibitors. DT40 Tdp1-/- hTDP1 cells, no CPT, ATP luminescence, 48 h; also: nearly all actives have a fitted effect of over 55% in size
#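 No-CPT arm: Tdp1-/-;hTDP1 DT40 cells (400/well) plus compounds, incubated ≥48 hr at 37 °C. Readout CellTiter-Glo luminescence.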
# LDHA inh: LDHA (human) enzyme inhibition; P00338; purified LDHA, NADH/diaphorase-resazurin fluorescence; hits give low values; activity change, % (values are at about 110 or 230 µM); 480,000 tested, 0.15% active; AID 1347041; in the data active = activity change below about -30%; inconclusive = mostly about -25% to -30%
#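 LDH5 2 nM; NADH 0.06 mM, pyruvate 0.2 mM; 200 mM Tris pH 7.4, EDTA, Tween-20; 5 min RT. Detection: diaphorase 0.133 mg/mL + resazurin 37 µM, fluorescence ex540/em590 at 0 and 20 min; normalized to enzyme-free and DMSO wells.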
# TDP1 cell CPT: growth inhibition of DT40 Tdp1-/-;hTDP1 cells with camptothecin (screen for TDP1 inhibitors); chicken DT40 Tdp1-/-;hTDP1 cells + 20 nM CPT, ATP luminescence, 48 h; Potency, µM (top dose mostly 46.2 µM), actives largely listed as inhibitors; 420,000 tested, 12% active; AID 686979; also: nearly all actives have a fitted effect of over 55% in size
#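 Cell growth measured by CellTiter-Glo luminescence after a minimum 48 h, 37 C compound exposure with 20 nM CPT in Tdp1-knockout DT40 cells stably expressing hTDP1, seeded 400/well; qHTS titration format.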
# Hits are given with their value; i = inactive; ? = inconclusive; nt = no result shown. Shown are actives, neighbours in structure and some others; about 18% of the full set was active somewhere. Unless noted, calls follow the shape of the dose curve; as a rule, active = well fitted curve in the direction sought with a large enough effect; inconclusive = small, poorly fitted or top-dose-only effect, or another doubt; inactive = no such curve, though single readings can be large; an effect the other way counts as inactive or inconclusive.
SMILES,IL-1B inflam inh,Gal4-VP16 FLuc,RORg inh,DT40 TDP1 no CPT,LDHA inh,TDP1 cell CPT
CC(=O)c1ccc(C(=O)N(Cc2cccnc2)c2nc3c(Cl)cccc3s2)cc1,nt,nt,nt,?,i,26µM
COc1cc(C=C(C(C)=O)C(C)=O)ccc1O,-67,i,i,?,i,i
CC1=C(C(=O)Nc2ccccc2)C(c2ccccc2Cl)n2ncc(C(=O)Nc3cccc(C)c3)c2N1 (stereo unspecified),nt,nt,nt,18µM,i,?
CCn1nnnc1SCCS(=O)(=O)c1cc(Cl)ccc1Cl,nt,nt,nt,nt,i,nt
COC(=O)CCNc1ccccc1,nt,nt,nt,nt,i,nt
COc1ccc2oc(C(=O)N3CCN(S(=O)(=O)c4cccc([N+](=O)[O-])c4)CC3)c(C)c2c1,i,i,i,14.6µM,i,16.4µM
O=C(Nc1ccc(N2CCN(C(=O)c3ccco3)CC2)cc1)c1ccco1,i,i,i,i,i,i
CN(CCOc1ccc(Cl)cc1)C(=O)c1cccc(S(=O)(=O)N2CCN(c3ccc(F)cc3)CC2)c1,i,nt,nt,5.17µM,i,7.31µM
Cc1cccc(NC(=O)c2cccc(OCc3c(C)noc3C)c2)c1,nt,nt,nt,nt,i,nt
S=c1nc(-c2ccccc2)oc2c1CCCC2,i,i,i,25.9µM,i,?
Cc1onc(-c2ccccc2)c1C(=O)Nc1nc(-c2ccc(F)c(F)c2)cs1,i,i,i,25.9µM,i,?
Cc1ccc(-c2ccc(C(=O)O)n2C)cc1,nt,nt,nt,nt,i,nt
CC(C)c1nc2c(s1)CCc1onc(-c3cccc([N+](=O)[O-])c3)c1-2,i,nt,nt,23µM,i,?
O=C(COC(=O)/C=C/c1ccc(Cl)cc1)Nc1cccc(S(=O)(=O)NC2=NCCCCC2)c1,i,nt,nt,i,i,?
CC(=O)c1ccc(NC(=O)c2cnn(-c3cccc(F)c3)c2-n2cccc2)cc1,nt,nt,nt,23µM,i,?
O=C(CN1C(=O)S/C(=C\c2ccccc2)C1=O)Nc1cc([N+](=O)[O-])ccc1O,i,i,?,i,i,i
CC1CCc2nc(NC(=O)Cc3n[nH]c(=O)c4ccccc34)sc2C1 (stereo unspecified),nt,nt,nt,nt,i,nt
CCCc1nnc2sc(-c3ccc(OC)cc3)nn12,nt,nt,nt,nt,i,nt
COc1ccc(OC)c(C(=O)c2ccc(C(=O)c3cc(OC)ccc3OC)cc2)c1,-75.1,i,i,?,i,?
COc1ccccc1-c1noc(CSc2nnc(-c3cccs3)n2C2CC2)n1,nt,nt,nt,nt,i,nt
Cc1ccc2nc(-c3ccc(NC(=O)c4ccc(S(C)(=O)=O)cc4)cc3)sc2c1,nt,nt,nt,?,i,21µM
Cc1oc(-c2nc(C#N)c(NC(C)c3ccccc3)o2)cc1S(=O)(=O)N1CCCC1 (stereo unspecified),nt,nt,nt,nt,i,nt
O=C(Nc1ccc(Br)cc1)c1cc(S(=O)(=O)NC2CCCC2)ccc1F,nt,nt,nt,21µM,i,23µM
Cc1cnc(C(=O)Nc2nnc(C3CC3)s2)cn1,i,i,8.91µM,i,i,i
Cc1cccc(N2CCN(C(=O)C3CCN(S(=O)(=O)c4cccc5nsnc45)CC3)CC2C)c1 (stereo unspecified),i,i,i,21µM,i,23µM
SMILES,IL-1B inflam inh,Gal4-VP16 FLuc,RORg inh,DT40 TDP1 no CPT,LDHA inh,TDP1 cell CPT
NS(=O)(=O)c1ccc(CCNCc2cc(Br)ccc2OCc2ccccc2)cc1,-54,16µM,?,12µM,i,15µM
CCCCn1nc(C(=O)Nc2cc(C(=O)O)ccc2C)c2ccccc2c1=O,nt,nt,nt,nt,i,nt
CCOC(=O)c1c(NC(=O)CSc2nc3ccccc3s2)sc(C)c1C,i,i,i,?,i,16.4µM
CCc1ccc(NC(=O)COC(=O)C2CC(=O)N(c3ccc(Br)cc3)C2)cc1 (stereo unspecified),nt,nt,nt,nt,i,nt
O=C(N/N=C/c1cccc(Cl)c1Cl)C1CC1,nt,nt,nt,nt,i,nt
COc1ccc(C(CC(=O)N2CCCC2)c2c(OC)cc(OC)c3ccc(=O)oc23)cc1 (stereo unspecified),i,i,i,?,i,?
CCN(CC)C(=O)c1cccc(-c2csc(C(NC(C)=O)c3ccccc3)n2)c1 (stereo unspecified),i,nt,nt,?,i,?
COc1cccc(NC(=O)Cn2c(=O)n(-c3ccccc3)c(=O)c3sccc32)c1,i,i,i,13µM,i,?
CCC1CCCCN1C(=O)C1=CC(c2ccc(C)cc2)=NS(=O)(=O)N1C (stereo unspecified),nt,nt,nt,nt,i,nt
NCCNCCc1ccccc1,nt,nt,nt,nt,i,nt
CCN1CCN(CCC(=O)Nc2cccc(C)c2)CC1,i,i,i,i,i,i
CCOc1ccccc1NC(=S)N(Cc1cc2ccc(C)cc2[nH]c1=O)CC1CCCN1CC (stereo unspecified),i,i,i,25.9µM,i,20.6µM
CNc1cccc(-c2cccc(O)c2)n1,i,nt,nt,i,i,i
O=C(Cn1nc(-c2cccs2)c2ccccc2c1=O)NCCc1ccccc1,nt,nt,nt,nt,i,nt
CCCNc1nc2ccccc2nc1C(=O)Nc1ccc(OC)cc1,nt,nt,nt,nt,i,nt
O=C(Nc1nc(-c2ccc(Cl)s2)cs1)c1ccc(F)cc1,nt,nt,nt,nt,i,nt
CC(=O)Nc1cccc(-c2ccnc3c2CC(C)(C(=O)NC(C)C)O3)c1 (stereo unspecified),i,nt,nt,i,i,?
Cc1ccccc1C(=O)N1CCN(c2oc(C3CC3)nc2C#N)CC1,nt,nt,nt,nt,i,nt
CC(C)(C)OC(=O)C[C@@H]1C/C=C\C[C@@H](CC(=O)N[C@@H](CO)Cc2ccccc2)C(=O)NC[C@@H](c2ccccc2)OC1=O,i,nt,nt,?,i,23µM
CC(C)(C)c1cc(-c2nc3ccccc3[nH]2)cc(C(C)(C)C)c1O,nt,nt,nt,nt,i,nt
CCCn1c(N2CCOCC2)nc2c1c(=O)n(C)c(=O)n2C,nt,nt,nt,nt,i,nt
COC(=O)c1ccccc1S(=O)(=O)N1CCn2cccc2C1C (stereo unspecified),-78,i,i,i,i,i
CC1(C(=O)N2CCCCC2)CCN1C(=O)c1ccccc1CCc1ccccc1 (stereo unspecified),i,nt,nt,15µM,i,?
COc1cccc(NC(=O)CCc2c(C)nc3c4cccnc4nn3c2C)c1,nt,nt,nt,18.4µM,i,?
CCOc1ccc(-n2cc(-c3ccccc3)c3c(NCC(OC)OC)ncnc32)cc1,nt,nt,nt,nt,i,nt
SMILES,IL-1B inflam inh,Gal4-VP16 FLuc,RORg inh,DT40 TDP1 no CPT,LDHA inh,TDP1 cell CPT
O=C(Cn1c(NCc2ccccc2)nc2ccccc21)N1CCOCC1,nt,nt,nt,nt,i,nt
COC(C[C@@H]1O[C@H]1C(=O)[C@@H](C)OCc1ccccc1)OC,?,nt,nt,i,i,18µM
COc1cccc(NC(=S)NC(=O)Cc2ccccc2)c1,i,nt,nt,i,i,i
CC1(C)CC2CC(C)(CN2C(=S)Nc2ccccc2)C1 (stereo unspecified),i,i,?,?,i,?
Cc1cnc(C(=O)Nc2nccs2)cn1,i,11.2µM,3.55µM,i,i,i
COc1ccc(OC)c(CNC(=O)CCCn2nc(C)c3c(C)n(-c4ccc(C)cc4)nc3c2=O)c1,nt,nt,nt,20.6µM,i,23.1µM
